Measurements as given in PubChem BioAssay (NCI).
This is part of a sample that, as a whole, favours compounds with a hit. Of some 83,000 tested, about 20% had one in any assay.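 48-hour exposure, single concentration, 96-well plates; percent growth endpoint where 0 means no net growth. Active: below 10.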 Activity calls are given as the source filed them.

These compounds were tested on NCI/ADR-RES ovarian (assay: NCI-60 one-dose screen, 48 h (100 = growth as untreated, 0 = no growth, -100 = all killed)). Conditions: 10 µM unless noted.
Method: Growth inhibition of the NCI/ADR-RES human […] tumor cell line is measured as a screen for anti-cancer activity. Cells are grown in 96 well plates and exposed to the test compound for 48 hours. Compounds are tested at a single concentration, which is 10^-5 M for most compounds. The reported endpoint is percent growth (GI% or GIPRCNT), where numbers from 0 - 100% represent growth inhibition, and numbers from -100% - 0 represent cell death. For example, a value of 40 represents 60% growth inhibition. A value of 0 means no net growth occurred over the course of the experiment. A value of -40 indicates 40% of cells at the beginning of the experiment died by the end of the experiment. A value of -100 means all cells are dead at the end of the experiment.
NCI-60 Human Tumor Cell Lines Screen was performed using the standard one-dose NCI protocol, which is described in more detail at https://dtp.cancer.gov/discovery_development/nci-60/default.htm.
Compounds with GIPRCNT values below 10 were considered active. Activity score was based on GIPRCNT using the following formula: […]
Score is 0 for GIPRCNT values of 100 or above, 50 for GIPRCNT values of 0, and 100 for GIPRCNT values of -100.
In the case of O=C1Nc2ccc(Cl)cc2/C1=N/c1nc(-c2ccc(Cl)cc2)cs1, the growth is reported as 57.7% (inactive). For Cc1[nH]c(N=Nc2ccccc2)nc1N=Nc1ccccc1, the growth was 0.979% (active). With COc1ccc(C(=O)c2cc(OC)c(OC)c(OC)c2)cc1OC(=O)CCl the growth was 10.2% (inactive). For CC(C)(C)c1nc2c(s1)c1nc(N)ncc1c1ccc(NS(=O)(=O)c3c(F)cccc3F)c(F)c12, the growth was 80.6% (inactive). With COc1cc(NC(=O)Nc2cnc(Nc3ccc(N4CCOCC4)cc3)nc2Oc2ccc(F)cc2)cc(OC)c1 the growth was 95.4% (inactive). CCCCC(=O)Nc1c(C(=O)Nc2ccccc2)sc2nc3c(cc12)C(OC(=O)CCCC)CCC3 (stereo not given) was tested, and the growth was 79.3% (inactive). With O=C1c2ccccc2C(=O)c2c1oc1c2c(=O)[nH]c2ccc(Cl)cc21 the growth was 22.3% (inactive). COc1ccc2nc(-c3ccc(Cl)cc3)cc(C(=O)N3N=C(c4ccc(N)cc4)CC3c3ccccc3)c2c1 (stereo not given) was tested, and the growth was 15.2% (inactive). With CCC[S@](=O)c1ccc2nc(NC(=O)OC)[nH]c2c1 the growth was 106% (inactive). With COc1cc(/C=N/Nc2nc(-c3ccc(F)cc3)c(C#N)c(N3CCOCC3)n2)ccc1O the growth was 102% (inactive). For c1ccc(-c2n(Cc3ccc4ccccc4n3)cc[n+]2Cc2ccc3ccccc3n2)cc1, the growth was 105% (inactive). With COc1ccc(-n2nc(C(=O)NCC(=O)O)nc2-c2ccccc2)cc1 the growth was 118% (inactive). With COc1ccc(C2N(c3cc(OC)c(OC)c(OC)c3)C(=O)C2(F)F)cc1F (stereo not given) the growth was 32.9% (inactive). For Nc1ccccc1NC(=O)c1ccc(CSc2nc(N3CCOCC3)c3cccn3n2)cc1, the growth was 3.65% (active). With c1ccc(-c2cn3ccnc3c(-c3ccc4c(c3)ncn4C3CCCCC3)n2)cc1 the growth was 100% (inactive). With Nc1cc(N)c(S(=O)(=O)O)cc1N=Nc1cc([N+](=O)[O-])ccc1O the growth was 106% (inactive). Cc1ccc(CS/C(=C\c2ccc([N+](=O)[O-])cc2)C(=O)c2ccc(F)cc2)cc1 was tested, and the growth was 49.6% (inactive). COC(=O)CCc1n(Cc2ccc3ccccc3c2)c2ccccc2[n+]1Cc1ccc2ccccc2c1 was tested, and the growth was 100% (inactive). With COc1cc(-c2cn(-c3ccc(Cl)c(Cl)c3)c(=O)[nH]2)cc(OC)c1OC the growth was 95.5% (inactive). In the case of C=CCn1c(SCC(=O)Nc2ccc(C(=O)/C=C/c3cc(OC)c(OC)c(OC)c3)cc2)nnc1-c1ccc(Cl)cc1, the growth is reported as 41.3% (inactive). For Cc1nc2sc(C(=O)Nc3cccc(Cl)c3C)c(N)c2cc1C(C)O (stereo not given), the growth was 7.9% (active). Oc1ccccc1-c1nc2c3ccccc3c3ccccc3c2o1 was tested, and the growth was 94.5% (inactive). For Cn1nc(C(F)(F)F)c(-c2cc(C(F)(F)F)cc(C(F)(F)F)c2)c1-c1ccc(OCc2ccc(Cl)cc2)cc1O, the growth was 1.98% (active). For CCC1=C[C@H]2CN(CCc3c([nH]c4ccccc34)[C@@](C(=O)OC)(c3cc4c(cc3OC)N(C)[C@H]3[C@@](O)(C(=O)OC)[C@H](OC(C)=O)[C@]5(CC)[C@@H]6C[C@@H]6CN6CC[C@]43[C@@H]65)C2)C1, the growth was 28% (inactive). With C=C(C)[C@@H]1CC[C@]2(C(=O)OCCCC[P+](c3ccccc3)(c3ccccc3)c3ccccc3)CC[C@]3(C)[C@H](CC[C@@H]4[C@@]5(C)CC[C@H](OC(=O)C(Cl)Cl)C(C)(C)[C@@H]5CC[C@]43C)[C@@H]12 the growth was 52.7% (inactive). S=C(Nc1ccc(Cl)cc1)c1ccccn1 was tested, and the growth was 96.6% (inactive). In the case of Cc1cc(O)cc(O)c1N=NC1=NCCS1, the growth is reported as 103% (inactive). In the case of CCCn1c2cc(OCc3cn(-c4ccc(Cl)cc4)nn3)ccc2c2ccnc(C)c21, the growth is reported as 66.3% (inactive). C=C1C(=O)O[C@H]2[C@H]1CC/C(C=Nc1c(N)cc(F)cc1Br)=C\CC[C@@]1(C)O[C@@H]21 was tested, and the growth was 109% (inactive). With COc1cc(C(=O)Nc2cc(O)c(C/C=C(\C)CCC=C(C)C)c(O)c2)cc2c1O[C@]1(C)CC[C@@H](O)C(C)(C)[C@H]1C2 the growth was 57.7% (inactive). For CC1CCN(CCCCCOc2ccc3oc4cc(Cl)ccc4c(=O)c3c2)CC1, the growth was 70.8% (inactive). With COc1ccc(NC(=O)Nc2ccc(Nc3nc(C)cc(Nc4ccc(C)cc4)n3)cc2)cc1 the growth was -56.3% (active). With NS(=O)(=O)c1ccc(C2C3=C(CCCC3=O)OC3=C2C(=O)c2ccccc2C3=O)cc1 (stereo not given) the growth was 56.9% (inactive). With CC(C)NS(=O)(=O)c1cccc(-c2ccc3c(=O)n(CCCN)c4c(c3c2)C(=O)c2ccccc2-4)c1 the growth was 98.6% (inactive). In the case of C=C1C(=O)O[C@H]2[C@H]1CC/C(COC(=O)n1ccnc1)=C\CC[C@@]1(C)O[C@@H]21, the growth is reported as 102% (inactive). C=C(C)[C@@H]1CC[C@]2(C(=O)N=C=S)CC[C@]3(C)[C@H](CC[C@@H]4[C@@]5(C)CCC(=O)C(C)(C)[C@@H]5CC[C@]43C)[C@@H]12 was tested, and the growth was 28.2% (inactive). In the case of Cc1cccc(C)c1Nc1nnc(-c2ccc(F)cc2)o1, the growth is reported as 97.8% (inactive). With CC1(c2ccccc2Cl)NC(=O)NC1=O (stereo not given) the growth was 96.9% (inactive). C[C@@H]1C(=O)[C@@H]2C[C@@H](O)[C@@H](O)C[C@]2(C)[C@H]2CC[C@@]3(C)C(=C12)CC[C@@H]3[C@@](C)(O)[C@H](O)CCC(C)(C)O was tested, and the growth was 110% (inactive). With COc1ccc(-c2[nH]c3ccccc3c2C=C(C#N)C#N)cc1 the growth was -12% (active).
